Compounds without any hit were thinned out: in the full panel of roughly 83,000, 20% have a hit.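 Method: cells in 96-well plates; compound added at one concentration; 48 h incubation; percent growth measured; values under 10 scored active.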 Calls of active or inactive are those of the source.
How the values were obtained:
Assay in all cases: NCI-60 one-dose screen, 48 h (100 = growth as untreated, 0 = no growth, -100 = all killed)
Settings in all cases: 10 µM unless noted
HCT-15 colon = system: HCT-15 colon
SNB-75 CNS = system: SNB-75 CNS
SNB-19 CNS = system: SNB-19 CNS
U251 CNS = system: U251 CNS
PC-3 prostate = system: PC-3 prostate
UACC-62 melanoma = system: UACC-62 melanoma
LOX IMVI melanoma = system: LOX IMVI melanoma
SK-MEL-28 melanoma = system: SK-MEL-28 melanoma
SK-MEL-2 melanoma = system: SK-MEL-2 melanoma
EKVX NSCLC = system: EKVX NSCLC
SN12C renal = system: SN12C renal
UO-31 renal = system: UO-31 renal
TK-10 renal = system: TK-10 renal
ACHN renal = system: ACHN renal
CAKI-1 renal = system: CAKI-1 renal
A498 renal = system: A498 renal
CCRF-CEM leukemia = system: CCRF-CEM leukemia
MOLT-4 leukemia = system: MOLT-4 leukemia
SK-MEL-5 melanoma = system: SK-MEL-5 melanoma

SMILES	growth (HCT-15 colon)	growth (SNB-75 CNS)	growth (SNB-19 CNS)	growth (U251 CNS)	growth (PC-3 prostate)	growth (UACC-62 melanoma)	growth (LOX IMVI melanoma)	growth (SK-MEL-28 melanoma)	growth (SK-MEL-2 melanoma)	growth (EKVX NSCLC)	growth (SN12C renal)	growth (UO-31 renal)	growth (TK-10 renal)	growth (ACHN renal)	growth (CAKI-1 renal)	growth (A498 renal)	growth (CCRF-CEM leukemia)	growth (MOLT-4 leukemia)	growth (SK-MEL-5 melanoma)
CC(=O)NCC1c2c(n(C)c3c(Cl)c(Cl)ccc23)C(=O)NC1(C)C (centres undefined)	102% (inactive)	87.7% (inactive)	102% (inactive)	94.7% (inactive)	91% (inactive)	94.4% (inactive)	95% (inactive)	111% (inactive)	103% (inactive)	90.7% (inactive)	85.5% (inactive)	84.6% (inactive)	89.5% (inactive)	95.1% (inactive)	77.4% (inactive)	93% (inactive)	107% (inactive)	84.9% (inactive)	
C#CCOc1ccc2ncnc(N3CCC(NC(=O)CCl)CC3)c2c1	67.7% [8.25 µM] (inactive)	24.2% [8.25 µM] (inactive)	77.9% [8.25 µM] (inactive)	66.1% [8.25 µM] (inactive)		72.7% [8.25 µM] (inactive)	78.1% [8.25 µM] (inactive)	77.5% [8.25 µM] (inactive)	69.6% [8.25 µM] (inactive)	72.7% [8.25 µM] (inactive)		40.6% [8.25 µM] (inactive)	69% [8.25 µM] (inactive)	57.6% [8.25 µM] (inactive)	71.4% [8.25 µM] (inactive)	29.9% [8.25 µM] (inactive)	39.8% [8.25 µM] (inactive)	40.9% [8.25 µM] (inactive)	75% [8.25 µM] (inactive)
CN1CCN(c2nc(NCCCNc3ccnc4cc(Cl)ccc34)c3ccccc3n2)CC1	52.7% (inactive)	79.6% (inactive)	45.4% (inactive)	2% (active)	43.4% (inactive)	-65.7% (active)	-43.8% (active)	-48.5% (active)	80.7% (inactive)	77.3% (inactive)	57.2% (inactive)	37.3% (inactive)	116% (inactive)	50% (inactive)		72.1% (inactive)	18.6% (inactive)	18.6% (inactive)	
COc1ccc(C(=O)c2sc3nc4c(c(-c5cccnc5)c3c2N)CCCC4)cc1OC	72.8% (inactive)	56.4% (inactive)	71% (inactive)			87.6% (inactive)	70.2% (inactive)	77.9% (inactive)			69.8% (inactive)	63.8% (inactive)	90% (inactive)	77.1% (inactive)	82.8% (inactive)	48.1% (inactive)	55.5% (inactive)	41.4% (inactive)	59.6% (inactive)
COc1cccc(NC(=O)c2sc3nc(C)c(C(C)=O)cc3c2N)c1	35.9% (inactive)	22.7% (inactive)	40.2% (inactive)	33.7% (inactive)	47.8% (inactive)	26.7% (inactive)	47.2% (inactive)	71% (inactive)	24.5% (inactive)	56.4% (inactive)	55.9% (inactive)	75.2% (inactive)	55.7% (inactive)	63.3% (inactive)		17.2% (inactive)	51.6% (inactive)	44.9% (inactive)	
COc1ccc(C2C(C#N)=C(N)Oc3n[nH]c(-c4cccs4)c32)cc1I (centres undefined)	81.4% (inactive)	77.9% (inactive)	87.1% (inactive)	90.6% (inactive)	85.8% (inactive)	79.1% (inactive)	89% (inactive)	108% (inactive)	101% (inactive)		96.5% (inactive)	81.8% (inactive)	99.7% (inactive)	98.5% (inactive)		77.4% (inactive)	76.3% (inactive)	74.9% (inactive)	
CCn1c(O)c(/C=N/NC(=O)C(C)c2ccc(CC(C)C)cc2)sc1=S (centres undefined)	17.6% (inactive)	-2% (active)	37.5% (inactive)	15.6% (inactive)		46% (inactive)	27.1% (inactive)	69.6% (inactive)	40.3% (inactive)	41.1% (inactive)	38% (inactive)	23.6% (inactive)	56.5% (inactive)	34.6% (inactive)	35.1% (inactive)	17.2% (inactive)	12.9% (inactive)	18.4% (inactive)	17% (inactive)
Cc1cc(C)nc(SC2=C(Nc3ccc(C)c(Cl)c3)C(=O)N(Cc3ccccc3)C2=O)n1	63% [30 µM] (inactive)	58.9% [30 µM] (inactive)	78.2% [30 µM] (inactive)	68.8% [30 µM] (inactive)		49.7% [30 µM] (inactive)	75.9% [30 µM] (inactive)	94.2% [30 µM] (inactive)	85.3% [30 µM] (inactive)	52.7% [30 µM] (inactive)	66.9% [30 µM] (inactive)	16.7% [30 µM] (inactive)	84.8% [30 µM] (inactive)		54.3% [30 µM] (inactive)	69.5% [30 µM] (inactive)	35.3% [30 µM] (inactive)	7.47% [30 µM] (active)	62.2% [30 µM] (inactive)
Oc1ccccc1-c1nnc(CNc2ccc(Cl)cc2)o1	20.7% (inactive)	50.3% (inactive)	41.9% (inactive)	16% (inactive)	34.5% (inactive)	8.19% (active)	7.71% (active)	32.2% (inactive)	30.1% (inactive)	38.9% (inactive)	40.6% (inactive)	19% (inactive)	44.7% (inactive)	12.7% (inactive)	17% (inactive)	77.9% (inactive)	11.8% (inactive)	15.5% (inactive)	
COc1cccc(C2=NN3C(C2)c2cc(Br)cc(OC)c2OC32CCN(Cc3ccccc3)CC2)c1 (centres undefined)	101% (inactive)	89.5% (inactive)	101% (inactive)	98.8% (inactive)		98.7% (inactive)	94.2% (inactive)	107% (inactive)	102% (inactive)	94.8% (inactive)	98.7% (inactive)	85.3% (inactive)	108% (inactive)	102% (inactive)	90.3% (inactive)	104% (inactive)	109% (inactive)	106% (inactive)	99.5% (inactive)
Cc1ccc(C2Oc3ccccc3C3CC(c4cccs4)=NN32)cc1 (centres undefined)	100% (inactive)	81.7% (inactive)	96% (inactive)	92.5% (inactive)		96.2% (inactive)	94.4% (inactive)	103% (inactive)	98.2% (inactive)	80.9% (inactive)	92.5% (inactive)	65.3% (inactive)	108% (inactive)	98.7% (inactive)	82.3% (inactive)	107% (inactive)	95.3% (inactive)	97.5% (inactive)	96.3% (inactive)
CN(C)CCN1C(=O)c2cccc3c(N)ccc(c23)C1=O	23.2% (inactive)	56.9% (inactive)	27.3% (inactive)	22.5% (inactive)		33.1% (inactive)	5.28% (active)	71.2% (inactive)	19.6% (inactive)	30.5% (inactive)	33.6% (inactive)	26.8% (inactive)	58.9% (inactive)		-7.49% (active)	65.6% (inactive)	10.5% (inactive)	1.9% (active)	-21.8% (active)
COc1ccc(-c2nnc(SCC(=O)c3ccc(Cl)cc3)o2)cc1	104% (inactive)	88.8% (inactive)	101% (inactive)		101% (inactive)		97.1% (inactive)		104% (inactive)	101% (inactive)			95.9% (inactive)	102% (inactive)	98.1% (inactive)	100% (inactive)	114% (inactive)	109% (inactive)	
O=C(Cn1cccc(Nc2ccccc2)c1=O)Nc1ccccc1	101% (inactive)	84.9% (inactive)	97.1% (inactive)	97.8% (inactive)	97.3% (inactive)	93.6% (inactive)		104% (inactive)	121% (inactive)		104% (inactive)		107% (inactive)	103% (inactive)	97.6% (inactive)	65.6% (inactive)	105% (inactive)	110% (inactive)	
Cc1cc(N2CCCCCC2)nc(NC2CCCC(Nc3ccnc4cc(Cl)ccc34)C2)n1 (centres undefined)	-87.4% (active)	-78.7% (active)	-54.5% (active)	-94.8% (active)	-88.1% (active)	-84.3% (active)	-93.1% (active)	-83.5% (active)	-82.2% (active)	-27.5% (active)	-90.7% (active)	-93.5% (active)	-81.2% (active)	-98.6% (active)		-74.7% (active)	-29.2% (active)	-51.8% (active)	
COc1cc(/C=C/C(=O)Nc2cccnc2Nc2ccc(F)cc2)cc(OC)c1OC	99% (inactive)	97% (inactive)	91.1% (inactive)			94.7% (inactive)	100% (inactive)	103% (inactive)	68.4% (inactive)	92.5% (inactive)		89.2% (inactive)	103% (inactive)	102% (inactive)	88.6% (inactive)		85% (inactive)	87.5% (inactive)	95.8% (inactive)
O=C1/C(=C/c2ccccc2O)N=C2SCCCN12	97% (inactive)	70.6% (inactive)	90.8% (inactive)	98.6% (inactive)	88.2% (inactive)		96.5% (inactive)		95.6% (inactive)	81.8% (inactive)		84% (inactive)	109% (inactive)	98.4% (inactive)	85.1% (inactive)	85.7% (inactive)	131% (inactive)	115% (inactive)	
Cc1ccc(NC(=O)C2CCC(CN3CCN(C)CC3)CC2)cc1Nc1nccc(-c2cccnc2)n1 (centres undefined)	95.2% (inactive)	77.6% (inactive)	100% (inactive)	95% (inactive)	103% (inactive)	103% (inactive)	90.8% (inactive)	99.7% (inactive)	112% (inactive)	97.6% (inactive)	91.9% (inactive)	83.3% (inactive)	121% (inactive)	94.9% (inactive)	95.5% (inactive)	89.6% (inactive)	109% (inactive)	89.8% (inactive)	
O=C1NC(=O)C(c2ccc(Cl)cc2Cl)N1 (centres undefined)	108% (inactive)	92.7% (inactive)	97.1% (inactive)		104% (inactive)	97.7% (inactive)	104% (inactive)	112% (inactive)	110% (inactive)	113% (inactive)	104% (inactive)	73.2% (inactive)	98.1% (inactive)	110% (inactive)	100% (inactive)	96.6% (inactive)	93.2% (inactive)	94.3% (inactive)	
Nc1n[nH]c2ccc([C@@H]3Nc4cc5c(cc4[C@H]4C6CCC(C6)[C@@H]34)C(=O)NC5)cc12 (some centres undefined)	15.2% (inactive)	2.29% (active)	28.2% (inactive)	18.1% (inactive)	16.8% (inactive)	38.9% (inactive)	18.2% (inactive)	59.2% (inactive)	48.8% (inactive)		38.4% (inactive)	54.9% (inactive)	89.3% (inactive)	34.4% (inactive)	40.5% (inactive)		10.5% (inactive)	14.7% (inactive)	
C=C1c2nc3ccccc3n2C=C(c2ccc(Cl)cc2)N1Cc1ccc(OC)cc1	67.3% (inactive)	103% (inactive)	79.1% (inactive)	92.8% (inactive)		68% (inactive)	87.5% (inactive)	88.9% (inactive)	70.4% (inactive)	71.3% (inactive)	92.2% (inactive)	52.2% (inactive)	138% (inactive)	89.5% (inactive)	85.7% (inactive)	90.5% (inactive)	86.3% (inactive)	64.8% (inactive)	72.3% (inactive)
CC(=O)c1nc2ccccc2n1CC(=O)c1cccc(Cl)c1	27.3% (inactive)	21% (inactive)	24.1% (inactive)	14.3% (inactive)		31.5% (inactive)	36.9% (inactive)	67.7% (inactive)	61.9% (inactive)	17.1% (inactive)	31.9% (inactive)	28.3% (inactive)	34.3% (inactive)		5.79% (active)	88.5% (inactive)	5.08% (active)	4.87% (active)	-13.2% (active)
COc1ccc(-c2cc(=O)c3c(OC)c4ccoc4cc3o2)cc1	92.4% (inactive)	104% (inactive)	82.4% (inactive)	92.5% (inactive)	86.1% (inactive)	98.4% (inactive)	95.1% (inactive)	118% (inactive)	131% (inactive)		93.8% (inactive)	90.7% (inactive)	108% (inactive)	102% (inactive)	103% (inactive)	121% (inactive)	109% (inactive)	84.7% (inactive)	
O=C1c2ccccc2C(=O)c2c1ccc1[nH]c(-c3cccs3)nc21	89.8% (inactive)	98.9% (inactive)	100% (inactive)	72.7% (inactive)		85.5% (inactive)	79.2% (inactive)	127% (inactive)	107% (inactive)	71.7% (inactive)	73.4% (inactive)	58.6% (inactive)	87.3% (inactive)	66.5% (inactive)	82% (inactive)	96.5% (inactive)	88.4% (inactive)	70.1% (inactive)	85% (inactive)
O=[N+]([O-])c1ccc2c(c1)Cc1cc(F)ccc1-2	97.1% (inactive)	92.1% (inactive)	92.5% (inactive)	93.1% (inactive)		85.2% (inactive)	103% (inactive)	107% (inactive)	126% (inactive)	68.7% (inactive)	99% (inactive)	88.8% (inactive)	96.8% (inactive)	103% (inactive)	96.4% (inactive)		81.9% (inactive)	94.1% (inactive)	86.4% (inactive)
